Screens deposited in PubChem by NMMLSC.
HRas wt GTP – modulators of GTP binding to HRas wildtype, primary screen, biochemical, bead-based flow cytometry, multiplex. GST-Ras wt beads, Bodipy-FL-GTP binding; actives lie on both sides. GTP binding activity, % at 10 µM. GTPase HRas (Homo sapiens), P01112. 0.14% of 190,000 active;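 active = GTP binding activity at least 20% away from the 100% baseline, either lowered as inhibitor or raised as activator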;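 note: 0% = unlabeled GTP competition control and 100% = no-compound control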
Target sequence (P01112 whole entry, looked up): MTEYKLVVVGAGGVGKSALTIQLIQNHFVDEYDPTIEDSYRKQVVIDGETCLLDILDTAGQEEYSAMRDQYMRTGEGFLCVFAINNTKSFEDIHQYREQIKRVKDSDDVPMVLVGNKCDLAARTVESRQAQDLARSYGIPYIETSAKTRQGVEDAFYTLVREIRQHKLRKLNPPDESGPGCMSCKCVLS
Rac1 mut GTP – GTP binding modulators of activated mutant Rac1, primary screen, biochemical, bead-based flow cytometry, multiplex, fluorescent GTP; Ras-related C3 botulinum toxin substrate 1 (Homo sapiens), P63000; GST-Rac1 activated beads; actives lie on both sides; 100% means binding = to untreated wells; percent activity (GTP binding), % at 10 µM; 0.11% of 190,000 active;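 active = GTP binding at least 20 percentage points away from the 100% baseline, in either direction, so actives lie on both sides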
Rac1 wt GTP bind – wildtype Rac1 GTP binding modulators, primary screen, biochemical, GST-Rac1 beads, flow cytometry, multiplex | 0.27% of 190,000 active | fluorescent GTP binding; actives lie on both sides; 0 = cold GTP competed, 100 = untreated | GTP binding activity (% of control), % at 10 µM;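 active = GTP binding activity at least 20 points away from the 100% control level, either lower or higher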
Rab7 wt modul – modulators of GTP binding to Rab7, primary screen, biochemical, wildtype, multiplex bead flow cytometry | Rab7 GTPase wild type (dog), Bodipy-FL-GTP binding | GST-Rab7 beads, fluorescent GTP binding; actives lie on both sides; untreated = 100%, excess cold GTP = 0% | GTP binding activity (percent of control), % at 10 µM | 0.055% of 190,000 active;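 active = fluorescent GTP binding to Rab7 beads changed by at least 20 points from the 100% baseline, either direction, mostly lower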;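 note: median green fluorescence of bound Bodipy-FL-GTP per Rab7 bead population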
Cdc42 wt GTP – modulators of GTP binding to wildtype Cdc42, primary screen, biochemical, multiplex bead flow cytometry, Bodipy-GTP; GST-Cdc42 beads; actives lie on both sides; percent activity (GTP binding), % at 10 µM; 0.2% of 190,000 active; AID 761, 2007; Cell division control protein 42 homolog (Homo sapiens), P60953;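 active = percent activity GTP binding at least 20 points away from the 100% baseline, either down as inhibitor or up as activator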;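 note: median bead fluorescence of bound Bodipy-FL-GTP at 100 nM; 0% = excess unlabeled GTP control and 100% = no compound control; below 100% means less GTP binding so inhibitor and above means activator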
Target sequence (P60953 whole entry, looked up): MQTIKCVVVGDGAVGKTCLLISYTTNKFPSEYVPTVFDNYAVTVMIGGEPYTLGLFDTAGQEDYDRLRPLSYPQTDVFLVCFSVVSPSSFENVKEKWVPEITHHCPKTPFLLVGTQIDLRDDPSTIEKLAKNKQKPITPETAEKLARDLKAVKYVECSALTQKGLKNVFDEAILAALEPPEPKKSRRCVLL
Rab2 wt GTP – modulators of GTP binding to Rab2A wildtype, primary screen, biochemical, dog, bead-based flow cytometry, multiplex; GST-Rab2 wt beads, Bodipy-GTP binding; GTP binding activity, % at 10 µM; 0.19% of 190,000 active; AID 760, 2007;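 active = GTP binding activity at least 20 points away from 100%, either lowered or raised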;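 note: 0% = beads with excess unlabeled GTP and 100% = no-compound control corrected for plate trend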
The depositor's hits bear a star; [ ] = remark or other dose. Most compounds without a hit are left out; they make up all but 0.37% or so of the library.

For NC(=O)c1c(NC(=O)c2ccncc2)sc2c1CCCC2 the results were HRas wt GTP 88, Rac1 mut GTP 92, Rac1 wt GTP bind 87, Rab7 wt modul 94, Cdc42 wt GTP 85 and Rab2 wt GTP 86.
CC(C)CCNC(=O)C(C)N(C(=O)c1snc(C(N)=O)c1N)c1cnc2ccccc2c1 (stereo not given) was read as HRas wt GTP 95, Rac1 mut GTP 95, Rac1 wt GTP bind 96, Rab7 wt modul 93, Cdc42 wt GTP 95 and Rab2 wt GTP 94.
Cc1ccc(-n2c(=O)cc(N3CCc4ccccc4C3)[nH]c2=O)cc1 was read as HRas wt GTP 107, Rac1 mut GTP 106, Rac1 wt GTP bind 126*[activator], Rab7 wt modul 104, Cdc42 wt GTP 110 and Rab2 wt GTP 107.
Screening COc1ccc(-c2csc(C3=C(O)CN(C(C)C)C3=N)n2)cc1OC returned HRas wt GTP 76*, Rac1 mut GTP 86, Rac1 wt GTP bind 73*, Rab7 wt modul 97, Cdc42 wt GTP 73* and Rab2 wt GTP 76*.
`Cc1sc2ncnc(Sc3ccccc3C(=O)O)c2c1C` gave HRas wt GTP 124*[activator], Rac1 mut GTP 132*[activator], Rac1 wt GTP bind 145*[activator], Rab7 wt modul 122*[activator], Cdc42 wt GTP 137*[activator] and Rab2 wt GTP 134*[activator].
Screening Nc1[nH]n(-c2ccccc2)c(=O)c1N=Nc1ccc2c(c1)OCCO2 returned HRas wt GTP 92, Rac1 mut GTP 92, Rac1 wt GTP bind 94, Rab7 wt modul 96, Cdc42 wt GTP 90 and Rab2 wt GTP 93.
Cn1c(SCc2nnc(-c3ccccc3)o2)nc2ccccc21 was read as HRas wt GTP 100, Rac1 mut GTP 100, Rac1 wt GTP bind 102, Rab7 wt modul 106, Cdc42 wt GTP 101 and Rab2 wt GTP 103.
`CCN(CC)S(=O)(=O)c1ccc2oc(C(=O)N3CCc4ccccc4C3)c(C)c2c1` gave HRas wt GTP 110, Rac1 mut GTP 107, Rac1 wt GTP bind 128*[activator], Rab7 wt modul 109, Cdc42 wt GTP 107 and Rab2 wt GTP 108.
`N#C/C(=C\c1ccc(-c2ccc(C(=O)O)cc2)o1)c1nc2ccccc2[nH]1` gave HRas wt GTP 80, Rac1 mut GTP 80, Rac1 wt GTP bind 71*, Rab7 wt modul 87, Cdc42 wt GTP 78* and Rab2 wt GTP 77*.
COc1ccc(Br)cc1CNC(=O)C1CCN(S(=O)(=O)N2CCC(C)CC2)CC1 was read as HRas wt GTP 101, Rac1 mut GTP 101, Rac1 wt GTP bind 107, Rab7 wt modul 97, Cdc42 wt GTP 101 and Rab2 wt GTP 101.
For CN1CCS/C1=C/C=C1/SC(=S)N(Cc2ccccc2)C1=O the results were HRas wt GTP 97, Rac1 mut GTP 98, Rac1 wt GTP bind 97, Rab7 wt modul 100, Cdc42 wt GTP 95 and Rab2 wt GTP 99.
For COC(=O)c1cccc(NC(=O)c2nn(C)c(=O)c3ccccc23)c1 the results were HRas wt GTP 77*, Rac1 mut GTP 81, Rac1 wt GTP bind 72*, Rab7 wt modul 92, Cdc42 wt GTP 73* and Rab2 wt GTP 79*.
For Cc1cc2nc(/C(C#N)=C/c3ccncc3)[nH]c2cc1C the results were HRas wt GTP 92, Rac1 mut GTP 89, Rac1 wt GTP bind 86, Rab7 wt modul 96, Cdc42 wt GTP 87 and Rab2 wt GTP 94.
`Cc1cc(NC(=O)CSc2nc(-c3ccccc3)c(C#N)c(=O)[nH]2)no1` gave HRas wt GTP 75*, Rac1 mut GTP 76*, Rac1 wt GTP bind 77*, Rab7 wt modul 77*, Cdc42 wt GTP 75* and Rab2 wt GTP 78*.
For O=C(Nc1cccc(-c2nnc(-c3ccco3)o2)c1)c1ccccc1 the results were HRas wt GTP 84, Rac1 mut GTP 90, Rac1 wt GTP bind 76*, Rab7 wt modul 89, Cdc42 wt GTP 83 and Rab2 wt GTP 85.
`COc1ccccc1C(=O)Nc1nc(-c2ccc3c(c2)OCCO3)cs1` gave HRas wt GTP 87, Rac1 mut GTP 78*, Rac1 wt GTP bind 78*, Rab7 wt modul 94, Cdc42 wt GTP 78* and Rab2 wt GTP 81.
Screening COc1ccccc1NC(=O)Nc1cccnc1 returned HRas wt GTP 94, Rac1 mut GTP 96, Rac1 wt GTP bind 98, Rab7 wt modul 94, Cdc42 wt GTP 94 and Rab2 wt GTP 94.
For CCOC(=O)Cn1nnnc1C(C(C)C)N(Cc1cccs1)Cc1cc2cc(C)ccc2[nH]c1=O (stereo not given) the results were HRas wt GTP 95, Rac1 mut GTP 94, Rac1 wt GTP bind 97, Rab7 wt modul 95, Cdc42 wt GTP 75* and Rab2 wt GTP 93.
Screening CCOc1ccc(C2=Nn3c(nnc3-c3ccco3)SC2)cc1 returned HRas wt GTP 77*, Rac1 mut GTP 84, Rac1 wt GTP bind 82, Rab7 wt modul 89, Cdc42 wt GTP 77* and Rab2 wt GTP 76*.
Fc1ccc(NC(=S)N2CCc3ccccc3C2)c(F)c1 was read as HRas wt GTP 96, Rac1 mut GTP 94, Rac1 wt GTP bind 101, Rab7 wt modul 96, Cdc42 wt GTP 95 and Rab2 wt GTP 94.
`O=C(N/N=C/c1ccc(-c2ccccc2[N+](=O)[O-])o1)c1cncc(Br)c1` gave HRas wt GTP 84, Rac1 mut GTP 89, Rac1 wt GTP bind 72*, Rab7 wt modul 89, Cdc42 wt GTP 89 and Rab2 wt GTP 83.
For O=C(CCC(=O)N(CC(=O)NC1CCCC1)Cc1cccs1)Nc1nccs1 the results were HRas wt GTP 99, Rac1 mut GTP 93, Rac1 wt GTP bind 99, Rab7 wt modul 97, Cdc42 wt GTP 97 and Rab2 wt GTP 95.
CCOC(=O)Cn1ncc(-c2ccccc2)c1N was read as HRas wt GTP 99, Rac1 mut GTP 101, Rac1 wt GTP bind 108, Rab7 wt modul 97, Cdc42 wt GTP 104 and Rab2 wt GTP 98.
